# Shiga inhibitor: inhibitors of Shiga toxin in Vero cells; Vero cells, Shiga toxin protein synthesis inhibition reporter; inhibition, % at 38.7 µM; hit rate 9.2% among 290,000; in the data active = inhibition mostly above about 28%, no sharp cut-off; inactive = mostly below about 43%
# Pf growth 48h: inhibits P. falciparum growth in the first generation, 48 h; P. falciparum luciferase growth in erythrocytes, 48 h; Potency, µM (doses to about 28.7 µM), most hits filed as inhibitors; hit rate 5.9% among 310,000; AID 504832
#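 Erythrocytes infected with P. falciparum carrying an integrated firefly luciferase reporter (2% hematocrit, 0.1% parasitemia final) were exposed to compounds in RPMI 1640 with 0.5% Albumax at 37 C, 5% CO2. Growth inhibition was scored as reduced luminescence.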
# Giardia FBPA inh: Giardia lamblia aldolase inhibition; hit rate 0.71% among 290,000; purified Giardia FBPA; A8B2U2; Potency, µM (doses to about 59.6 µM), most hits filed as inhibitors; AID 2451; note: nearly all actives have a fitted effect of over 55% in size
# Target sequence (A8B2U2 whole entry, looked up): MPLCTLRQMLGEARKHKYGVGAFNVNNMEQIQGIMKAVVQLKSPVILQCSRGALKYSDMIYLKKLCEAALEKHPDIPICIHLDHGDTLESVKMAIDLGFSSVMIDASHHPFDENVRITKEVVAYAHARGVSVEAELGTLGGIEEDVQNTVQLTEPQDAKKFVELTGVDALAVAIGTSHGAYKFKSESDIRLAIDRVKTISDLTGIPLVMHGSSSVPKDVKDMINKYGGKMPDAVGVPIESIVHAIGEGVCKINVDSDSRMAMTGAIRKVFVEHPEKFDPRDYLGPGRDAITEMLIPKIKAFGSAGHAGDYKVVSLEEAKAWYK
#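 Giardia FBPA (40 nM reagent) was preincubated 10 min at RT with compound (up to 57.5 uM final), then substrate plus GAPDH/TPI/NAD/arsenate coupling system with diaphorase/resazurin was added; resorufin fluorescence (525/598 nm) was read after 20 min.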
# Cycloheximide cs: counter-screen hit for Shiga toxin inhibitors, cycloheximide; cell reporter, cycloheximide protein synthesis inhibition counterscreen; max response, %; hit rate 12% among 300,000; AID 2314; in the data active = max response mostly above about 13%, no sharp cut-off; inactive = mostly below about 14%; note: read at 38.3 µM for the half of the compounds with a filed dose
# NS1 inh: inhibitors of influenza NS1 protein function; hit rate 0.4% among 270,000; AID 2326; Potency, µM (highest dose often 46.1 µM); calls by dose curve; note: actives are rising curves; nearly all actives have a fitted effect of over 50% in size
#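 Recovery from NS1-induced slow growth read by OD600 in budding yeast switched to galactose assay medium (pH 6.0, -URA) at 1:100 dilution. Compound 23 nl per well; the matching strain lacking NS1 serves as control.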
# Pf growth 96h: P. falciparum growth inhibition at 96 hour, primary screen for plastid delayed-death inhibitors. hit rate 6.9% among 320,000. AID 504834. Potency, µM (highest dose often 28.7 µM), usual class: inhibitors. P. falciparum luciferase reporter growth, 96 h
#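 Parasite growth measured via integrated firefly luciferase reporter in P. falciparum. Infected erythrocytes at 2% hematocrit, 0.05% parasitemia final were treated 96 hours at 37 C under 5% CO2, and luminescence was read.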
# Numbers stand for hits; - = inactive; ? = inconclusive; . = not tested or not shown; [ ] = remark or other dose. Rows were chosen to be rich in hits. Some 21% of all compounds tested hit in one or more screens of this group. Unless noted, calls come from the whole dose curve; as a rule, active = well fitted curve in the direction sought with a large enough effect; inconclusive = small, poorly fitted or top-dose-only effect, or another doubt; inactive = no such curve, though single readings can be large; an effect the other way counts as inactive or inconclusive.
SMILES,Shiga inhibitor,Pf growth 48h,Giardia FBPA inh,Cycloheximide cs,NS1 inh,Pf growth 96h
CC1CC(C)CN(S(=O)(=O)c2ccc(C(=O)Nc3nnc(-c4cccs4)o3)cc2)C1 (centres undefined),-,?,?,-,-,-
CCOc1ccc(Nc2nc(-c3sc(N)nc3C)cs2)cc1,-,?,-,14,-,-
COc1ccccc1-c1nc2ccccc2nc1-c1ccccc1,-,?,-,-,-,-
Cc1[nH]n(-c2ccc(S(=O)(=O)O)cc2)c(=O)c1N=Nc1ccccc1,.,.,.,.,-,.
Cc1ccc(-c2nc(SCC(=O)Nc3cc(C)on3)c3c(=O)n(C)c(=O)n(C)c3n2)cc1,-,-,.,-,-,-
Cc1ccc(C(=O)N/C(=C\c2sccc2C)C(=O)NCc2ccncc2)cc1,-,-,-,-,-,-
CN(C)c1ccc(/C=N/n2ncc3ccccc32)cc1,97.7,-,-,38.8,-,?
CS(=O)(=O)c1ccc(Cl)c(NC(=O)c2cc(=O)[nH]c3ccc(S(=O)(=O)N4CCOCC4)cc23)c1,.,-,.,.,.,-
Cc1ccc2oc(=O)c(/C=C(\O)c3ccccc3)nc2c1,-,-,?,-,.,-
CCN1CCN(C(=O)/C=C/c2ccc(OC)c(OC)c2)CC1,-,-,-,-,-,?
Fc1ccccc1CCNCc1ccccc1,-,-,-,-,-,-
COc1ccccc1NS(=O)(=O)c1cccc(C(=O)OCC(=O)Nc2cc(C)on2)c1,-,-,-,-,-,-
CC(=O)Nc1ccc(S(=O)(=O)NCCC(=O)OCc2csc(CC(=O)Nc3ccccc3C)n2)cc1,.,11.7µM,.,.,.,?
Cc1ccc(N=C2NC(=O)/C(=C/c3cccn3C)S2)c(C)c1,-,?,-,-,-,12µM
CCOC(=O)c1[nH]cnc1N=Nc1c(O)ccc2ccccc12,-,2.9µM,-,-,-,2.3µM
Cc1ccc(C)c(NC(=O)c2ccccn2)c1,47,-,-,32,-,.
Cc1ccc(-c2cc(-c3ccccc3C)[nH]n2)c(O)c1,42.2,-,-,39.8,-,-
O=C(c1ccc([N+](=O)[O-])cc1)N1CCN(C(=O)C2CCCCC2)CC1,-,-,-,-,-,-
CC12CCC(=O)N1C(C(=O)Nc1nc3ccc(Cl)cc3s1)CS2 (centres undefined),.,-,.,.,.,?
c1nc(NC2CCCCC2)c2[nH]cnc2n1,-,-,-,-,-,-
COc1ccc(C(=O)c2ccc(CC(=O)O)s2)cc1,-,6.6µM,-,-,.,?
CC(C)[C@H](NS(=O)(=O)c1ccccc1)C(=O)OCC(=O)Nc1ccc2c(c1)OCO2,-,-,-,-,-,-
COc1cccc(C2CC(c3c(Cl)cccc3Cl)n3nc(N)nc3N2)c1 (centres undefined),-,?,-,-,-,13µM
COc1cccc(/C=C(/C#N)c2nc3ccccc3[nH]2)c1OC(C)C(=O)O (centres undefined),58,-[0.00184 µM],-,26,-,-
CN(Cc1cccc(C(F)(F)F)c1)Cc1nc(-c2cnccn2)no1,-,-,-,-,-,7.4µM
SMILES,Shiga inhibitor,Pf growth 48h,Giardia FBPA inh,Cycloheximide cs,NS1 inh,Pf growth 96h
O=C(NCC(c1ccco1)N1CCCCC1)c1cccc(S(=O)(=O)Nc2ccccc2Cl)c1 (centres undefined),-,?,.,-,-,?
Nc1ccc(Oc2ccc3c(c2)OCO3)cc1,-,-,-,-,.,?
CCCCOc1cccc(/C=C(\C#N)C(=O)NC2CC2)c1,-,-,-,-,-,-
Cc1ccc2[nH]c(CCN(C)C)c(CN3CCOCC3)c2c1,.,13.1µM,.,.,.,2.33µM
CCOC(=O)c1c(N)sc(N)c1C(=O)OCC,-,?,?,-,-,-
CC(NC(=O)CN1C(=O)NC(C)(c2cccc3ccccc23)C1=O)c1ccccc1 (centres undefined),-,-,-,-,-,-
CCCNC(=O)c1nnsc1S(=O)c1ccc(Cl)cc1 (centres undefined),-,?,-,36,.,?
CCOC(=O)c1c(S(=O)(=O)NCC(=O)Nc2ccc(F)cc2F)c(C)n(C)c1C,-,-,-,-,-,?
CN1CCN(C(=O)/C=C/c2ccc(Cl)cc2)CC1,-,-,-,24,.,-
CCCCC1=NN(C(=O)c2cccnc2)C(O)(C(F)(F)F)C1 (centres undefined),-,-,-,-,-,-
COC(=O)C1=C(c2ccc(OC)c(OC)c2)C[C@@H]2CC[C@H]1N2C(=O)N1CCC(C)CC1,.,-,.,.,.,?
O=C(CS(=O)(=O)Cc1ccccc1)Nc1ccc(Cl)cn1,-,-,-,-,-,-
COc1cccc(OCc2cc(C(=O)N3CCN(C(C)=O)CC3)no2)c1,104,-,.,60,-,?
Cc1cc(C(=O)Nc2ccc(N3CCCCC3)cc2)no1,-,-,-,16.3,-,?
Cc1ccccc1-n1ncc2c1CC(C)(C)CC2NC(=O)C1CCC1 (centres undefined),-,?,.,-,-,-
COc1cccc(CNc2ncnc3cc(Cl)ccc23)c1,-,?,-,-,-,-
CCC(=O)Nc1cccc(C2=NOC3(C2)C[C@H](C(N)=O)N(C(=O)c2ccc(Cl)cc2)C3)c1 (some centres undefined),-,?,-,-,-,-
CCOc1ccc(Nc2ccc([N+](=O)[O-])c3nonc23)cc1,56,-,-,33,-,?
CN(C)c1ncnc2ccc(-c3ccoc3)cc12,.,.,-,.,.,.
COCCN(C(=O)CCl)C(C(=O)NC1CCCCC1)c1ccccc1C (centres undefined),-,10.4µM,-,-,-,8.28µM
Cc1ccc2[nH]c(=O)c3cc(C(=O)N(CCCOC(C)C)Cc4ccco4)sc3c2c1,-,.,-,-,-,5.86µM
COc1cccc(-c2ccc(SCc3ccccn3)nn2)c1,77.3,-,-,41.9,.,-
CCOc1ccccc1N1CCN(C(=O)NC2CCCCC2)CC1,-,-,-,-,-,1.7µM
CCn1c(=O)c2c(nc3n2CCCN3Cc2ccccc2)n(C)c1=O,-,?,-,-,-,-
CS(=O)(=O)N(CC(=O)NCCSCc1ccccc1)c1ccccc1Br,-,-,-,-,-,7.4µM
O=C(NCCc1c[nH]c2ccccc12)C(=O)NCC(c1cccnc1)N1CCN(c2ccccc2)CC1 (centres undefined),-,13µM,-,-,-,8.3µM
Cc1ccc(OCC(=O)Nc2nnc(SCc3cc(=O)n4cccc(C)c4n3)s2)cc1,-,.,.,-,.,.
Cc1ccc(Cl)c(N/C=C/C(=O)c2ccccc2)c1,65.9,-,-,68.2,-,-
COc1ccccc1Nc1cc(C(=O)NCCCN2CCOCC2)c2ccccc2n1,-,.,-,-,-,0.928µM

# Screening results deposited in PubChem by National Center for Advancing Translational Sciences (NCATS).
